Among the test systems are SR leukemia; RPMI-8226 leukemia; OVCAR-8 ovarian; OVCAR-5 ovarian; OVCAR-4 ovarian; SK-OV-3 ovarian; IGROV1 ovarian; OVCAR-3 ovarian; HS 578T breast; T-47D breast; BT-549 breast; MDA-MB-435 melanoma; SW-620 colon; MCF7 breast; HCT-116 colon; HCC-2998 colon; KM12 colon; NCI/ADR-RES ovarian.
Holding throughout (assay): NCI-60 one-dose screen, 48 h (100 = growth as untreated, 0 = no growth, -100 = all killed)
Holding throughout (conditions): 10 µM unless noted

Each structure is given as a SMILES string. This is part of a sample that, as a whole, favours compounds with a hit. Of some 83,000 tested, about 20% had one in any assay.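 Step 1: grow cells in 96-well plates. Step 2: add test compound at a single concentration. Step 3: incubate 48 h. Step 4: record percent growth.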 A number with no mark means an inactive call. Active and inactive are the calls of the source. How the source made its calls: active means growth percent below 10; inactive means the rest.

`COc1ccc(-c2cn3c(ccc4ccccc43)n2)cc1`: the growth in the assay on SR leukemia was 102%; in the assay with RPMI-8226 leukemia, 92.1%; in the assay with OVCAR-8 ovarian, 98.8%; in the assay with OVCAR-5 ovarian, 112%; in the assay on OVCAR-4 ovarian, 101%; in the assay with SK-OV-3 ovarian, 92.8%. The growth with IGROV1 ovarian is 78.3%; in the assay with OVCAR-3 ovarian it was 89.7%; in the assay with HS 578T breast, 96.2%; with T-47D breast, 76.5%; with BT-549 breast it was 97.8%; with MDA-MB-435 melanoma, 114%. For the same molecule, the growth with SW-620 colon is 97.5%; with MCF7 breast, 75.8%; in the assay on HCT-116 colon, 96.5%; with HCC-2998 colon it was 109%; with KM12 colon, 95.2%.
`Nc1nc2c(c3ncccc13)C(c1cccc(Br)c1)Cc1ncccc1-2` (configuration not stated): the growth in the assay with SR leukemia was 2.96% (active); in the assay on RPMI-8226 leukemia, 34%; in the assay on OVCAR-8 ovarian it was 26.6%; in the assay on OVCAR-5 ovarian it was 50.6%; in the assay on OVCAR-4 ovarian, 58%; in the assay on SK-OV-3 ovarian it was 16.5%. In addition, the growth in the assay on IGROV1 ovarian was 42%; with OVCAR-3 ovarian, -8.61% (active); in the assay on HS 578T breast, 37.2%; in the assay with NCI/ADR-RES ovarian it was 11.4%; with T-47D breast, 29.3%; in the assay with MDA-MB-435 melanoma, 1.43% (active). The growth is 29.1% with SW-620 colon; 16.5% with MCF7 breast; 11.5% in the assay with HCT-116 colon; 25.4% in the assay with HCC-2998 colon; 18.4% in the assay with KM12 colon.
On to `CCOC(=O)c1cnc2cc(Cl)c(F)cc2c1Nc1cccc(NS(C)(=O)=O)c1`, for which the growth was 112% with SR leukemia; 105% in the assay with RPMI-8226 leukemia; 102% with OVCAR-8 ovarian; 93.2% in the assay on OVCAR-5 ovarian; 95.5% in the assay with OVCAR-4 ovarian; 111% with SK-OV-3 ovarian. The growth with IGROV1 ovarian was 91%; in the assay with OVCAR-3 ovarian it was 102%; with HS 578T breast it was 93.7%; in the assay with T-47D breast, 93.5%; in the assay on BT-549 breast it was 105%; in the assay with MDA-MB-435 melanoma it was 104%. Also, the growth was 94.1% in the assay with SW-620 colon; 92.5% with MCF7 breast; 86.5% with HCT-116 colon; 98.4% in the assay with HCC-2998 colon; 93.8% in the assay with KM12 colon.
For the molecule `O=C1Nc2ccc(Br)cc2C12CC(c1ccccc1)=NN2` (configuration not stated), the growth in the assay with SR leukemia was 12.5%; in the assay on RPMI-8226 leukemia it was 28.3%; in the assay with OVCAR-8 ovarian, 61%; with OVCAR-5 ovarian, 82%; with OVCAR-4 ovarian it was 67.5%; in the assay on SK-OV-3 ovarian, 48.4%. Also, the growth is 52.6% in the assay with IGROV1 ovarian; 24.1% in the assay on OVCAR-3 ovarian; 47% with HS 578T breast; 71.6% with T-47D breast; 47.8% in the assay with BT-549 breast; -21.1% (active) in the assay with MDA-MB-435 melanoma. The growth is 18.6% in the assay on SW-620 colon; 18.3% in the assay with MCF7 breast; 22.9% in the assay with HCT-116 colon; 75.2% in the assay on HCC-2998 colon; 30.6% with KM12 colon.
Take `CC(C)(C)n1cc(-c2ccnc(NCCCNS(=O)(=O)c3cccc4ccccc34)c2)c(-c2cccc(O)c2)n1`: the growth with SR leukemia is -1.59% (active); in the assay with RPMI-8226 leukemia, -34.8% (active); in the assay with OVCAR-8 ovarian, 30.6%; in the assay on OVCAR-5 ovarian, 48.4%; in the assay on OVCAR-4 ovarian it was 36.5%; in the assay with SK-OV-3 ovarian, 71.4%. The growth in the assay on IGROV1 ovarian is 41.7%; in the assay with OVCAR-3 ovarian it was 43.6%; in the assay on HS 578T breast, 36.6%; in the assay on T-47D breast, 7.41% (active); in the assay on BT-549 breast, 39.8%; in the assay on MDA-MB-435 melanoma, 36.4%. The growth was 16.3% with SW-620 colon; 11.5% with MCF7 breast; 29.4% in the assay on HCT-116 colon; -49.4% (active) in the assay with HCC-2998 colon; 14.3% in the assay on KM12 colon.
Consider `COC(=S)SCN(CSC(=S)OC)c1ccc(Cl)cc1`, for which the growth with SR leukemia is 123%; in the assay on RPMI-8226 leukemia, 73.1%; with OVCAR-8 ovarian it was 91.3%; in the assay with OVCAR-5 ovarian, 97.1%; in the assay on OVCAR-4 ovarian, 87.6%; in the assay with SK-OV-3 ovarian, 91.6%. Moreover, the growth in the assay with IGROV1 ovarian is 95.4%; in the assay on OVCAR-3 ovarian, 104%; in the assay on HS 578T breast, 88.4%; with T-47D breast it was 70.1%; in the assay on BT-549 breast it was 65.8%; in the assay on MDA-MB-435 melanoma it was 95.3%. For the same molecule, the growth in the assay with SW-620 colon is 99.1%; in the assay on MCF7 breast it was 73.5%; in the assay with HCT-116 colon it was 79.7%; with HCC-2998 colon it was 100%; in the assay on KM12 colon, 98.2%.
Regarding `COc1cc(/C=N\NC(=O)CN2CCN(c3cc4c(cc3F)c(=O)c(C(=O)N/N=C/c3ccc(O)c(OC)c3)cn4C3CC3)CC2)ccc1O`, the growth in the assay on SR leukemia is 33.9%; in the assay on RPMI-8226 leukemia, 31.2%; in the assay with OVCAR-8 ovarian it was 61.7%; in the assay on OVCAR-5 ovarian, 98.2%; in the assay on OVCAR-4 ovarian, 47.8%; in the assay with SK-OV-3 ovarian, 106%. Moreover, the growth was 63.7% with IGROV1 ovarian; 14.4% with OVCAR-3 ovarian; 63.5% in the assay with HS 578T breast; -1.62% (active) with T-47D breast; 55% in the assay on MDA-MB-435 melanoma; 57.2% in the assay with SW-620 colon. For the same molecule, the growth is 12.5% in the assay on MCF7 breast, 53.6% in the assay on HCT-116 colon, 7.72% (active) with HCC-2998 colon and 20.5% in the assay on KM12 colon.
With `CCOc1ccc(Nc2nc(-c3c(C)nc4ncccn34)cs2)cc1`, the growth with SR leukemia is 6.09% (active); in the assay with RPMI-8226 leukemia, -9.92% (active); in the assay with OVCAR-8 ovarian it was 16.5%; in the assay with OVCAR-5 ovarian, 20.7%; in the assay with OVCAR-4 ovarian, 39.6%; in the assay with SK-OV-3 ovarian, 3.86% (active). Further, the growth was 33.7% with IGROV1 ovarian; -20.9% (active) in the assay on OVCAR-3 ovarian; 34.1% in the assay on HS 578T breast; 8.95% (active) with NCI/ADR-RES ovarian; 20.6% in the assay with BT-549 breast; -41% (active) in the assay with MDA-MB-435 melanoma. The growth with SW-620 colon was 24.6%; with MCF7 breast it was 15%; in the assay on HCT-116 colon, 2.95% (active); in the assay on HCC-2998 colon, 23.4%; with KM12 colon it was 6.58% (active).
Turning to `CCOC(=O)c1cnc2ccc(Br)cc2c1Nc1cccc(S(=O)(=O)NC)c1`, the growth in the assay on SR leukemia is 124%; in the assay with RPMI-8226 leukemia, 110%; in the assay with OVCAR-8 ovarian, 101%; in the assay with OVCAR-5 ovarian, 100%; with OVCAR-4 ovarian, 82.4%; with SK-OV-3 ovarian it was 96.2%. Moreover, the growth with IGROV1 ovarian is 89.5%; in the assay with OVCAR-3 ovarian, 104%; in the assay with HS 578T breast, 95.8%; with T-47D breast it was 86%; in the assay on BT-549 breast it was 101%; with MDA-MB-435 melanoma it was 105%. Moreover, the growth with SW-620 colon was 91.9%; with MCF7 breast, 91.3%; in the assay with HCT-116 colon it was 84.7%; with HCC-2998 colon, 97%; with KM12 colon, 98.7%.

(Values after PubChem BioAssay (NCI).)
